Measurements taken from the supplement of paper PMC11417369.
Over roughly 25,000 sequences, “ln(normalized median fluorescence intensity)” has its median near 9.3; the highest 2% begin near 10. Shown is part of a subset that was picked to be rich in the highest values.

system: PF3D7_0420300 AP2 domain 1 (GST-tagged); assay: gcPBM binding intensity (ln(normalized median fluorescence intensity)); higher = stronger DNA binding
Summary of the method: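 Binding of GST-tagged P. falciparum DNA-binding domains, expressed in E. coli and used at about 25 μg on average, was carried out for 1 h in 1× PBS containing 1% milk, 0.2 mg/ml BSA, 0.5% salmon testes DNA and 0.03% Triton X-100. The target was an Agilent 4 × 180k array of primer-extended double-stranded 36-bp intergenic genomic probes plus negative controls, read with Alexa488 anti-GST antibody at 488 nm. Binding intensity is the highest Masliner-normalised natural-log median intensity across replicate spots of either probe orientation.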

Row | Sequence | gcPBM binding intensity (ln)
1 | AATATAAAAATATAAAAACACACGTAAAAAAATTTA [CACACA_site3399] | 9.73
2 | ATAAATAAAAACACAAAACAAAACAAAACAAAACAA [CACACA_negctrl_site1257] | 9.41
3 | ATATAAAATATTACGTGTACACATAAATAAAAATAA [XGTACX_site3746] | 9.41
4 | GACATTGATACCAGTAGTACCTATAGATGTTTGTTT [XGTACX_site5736] | 9.55
5 | TTCATTAAAACGAATACACACATAAATATATAAAAG [CACACA_site4824] | 9.62
6 | AACATACAGAAACACACACACACACCCACACCCACA [CACACA_site493] | 10.3
7 | AAAAAAAAAAAACACACACACACACTAATACATACA [CACACA_site8135] | 10.1
8 | AAAAAAAAAAAAAAGGTGCAAATAAATTAACCTTAT | 9.16
9 | AAAACAAACGGACACACACACATATATATATATATA [CACACA_site5924] | 9.97
10 | TAATAATCCACAAGCACACACACACCCATATATATA [CACACA_site1267] | 10
11 | AATAAAAAGAAACACACACACACACCCATATATATA [CACACA_site3589] | 10.2
12 | ACGTTTTATAATTAATGTACAAATATTAAAATTGCA [XGTACX_site7869] | 9.07
13 | ACCATATAAATAAACACACACACACGGATATAAATA [CACACA_site7157] | 10.1
14 | GGAAGGATATAACATACACACACACCCATATATATA [CACACA_site9376] | 10
15 | CCATTTTTTTTATACGCACACGTCATACTTTTAAAA [CACACA_site4988] | 9.46
16 | AAAAAAATAATAAAAAGTACAAAATGTAGAAAATGT [XGTACX_site5018] | 9.91
17 | TATATATAGAAACACACACACACACCCAAGCGTAGC [CACACA_site63] | 10.2
18 | TACCTATACAGACACACACACACACGCCCACAAAAA [CACACA_site6375] | 10.3
19 | CATACATATATTATTGCACACATATAAAATACCCCC [CACACA_site9292] | 10.3
20 | TTTTTTTTTTTTTTTGCACACACCATATTTATAGAA [CACACA_site3310] | 9.46
21 | AACAAACACAGACACACACACACACCCAAATGATTA [CACACA_site2431] | 10.2
22 | TACAAAAAAAATGTATTTAGGACATATATATGTTTA [XGTACX_negctrl_site455] | 9.02
23 | TAAAAAATAAAAATTGCACACTAAAAAATTACGCAC [CACACA_site9129] | 9.48

Row | Sequence | gcPBM binding intensity (ln)
24 | ATAGTATACGGACACACACACACACCGATATATATA [CACACA_site5032] | 10.3
25 | AAAAAAAAAAAAAAGACACACATATATATATATATA [CACACA_site633] | 9.15
26 | GGCATACACGGACACACACACACACCGACATATATA [CACACA_site4493] | 10.3
27 | AGGATAAAAGTTATGGTGCATTAACCTATTTAAATA | 9.14
28 | AGAAAAAAACAACATGCACACGCACCCACAAAAAAA [CACACA_site7908] | 9.71
29 | CACCCATAAATATACACACGCACAACACAAAATAAA [CACACA_site2903] | 9.73
30 | TATAAACACCCATATAAACACACATATAAACCAACA [CACACA_site8790] | 9.79
31 | TATAACTTTTTTATTACACACCTATGTAATATTATA [CACACA_site944] | 9.37
32 | TGTGCCCAAAATTATGCACACACCTAAAATTAATTT [CACACA_site2914] | 9.42
33 | TAATAAATAAGACACACACACATATATATATATTAT [CACACA_site1389] | 10.2
34 | GATGTGTAAATAAGGATATATAACAATCAACAAAAC [XGTACX_negctrl_site494] | 9.72
35 | ATATAAATATTAATTACACACAAAAAAAAAAAAAAA [CACACA_site6671] | 9.35
36 | AATAAACATAAATACACACACAAAAAAAAAAACATA [CACACA_site4396] | 10.3
37 | TATATATTATTTAAAACACACAAAAAAAAAAATTAT [CACACA_site89] | 9.59
38 | TAGATACATACACGCACACACATATATAAATAAATA [CACACA_site6157] | 9.85
39 | AATTAATAACAAAATAAACACACATATATAAATACA [CACACA_site8456] | 9.84
40 | TATACATACAGACCCACACACAAAAAAAAAAAAAAA [CACACA_site6536] | 9.38
41 | GTAGAAAGAAAAATTAGTACTTAAATATTATAAAAA [XGTACX_site8458] | 9.11
42 | TACCAAAAGAAACACACACACAAAATATATAAATAT [CACACA_site1869] | 10.2
43 | TGTTTAACATTTATATGTACATATATTCACATATTA [XGTACX_site342] | 9.29
44 | ATGATCATAAAACACACACACAAAAAAAAAAAAAAA [CACACA_site1805] | 9.51
45 | CAAGAAAAGAAACACACACACATATATATATATATA [CACACA_site3881] | 9.87
46 | AAATTATAAATACCTACACACTTATCAAAATAAATT [CACACA_site5280] | 9.56

Row | Sequence | gcPBM binding intensity (ln)
47 | CACAAAAAGAAACACACACACATATATATTTATTAT [CACACA_site3646] | 10.1
48 | TGTAATAATCTTCATTTCTTTTTTTTTTTTTTTTGT [CACACA_negctrl_site1388] | 8.96
49 | TACATATTTTTCTTTTCACACATGGAAAAAAAAGGT [CACACA_site5146] | 9.11
50 | CATACATACAAACACACACACATATAAATACATACA [CACACA_site4625] | 10.2
51 | ATATGTATAAAAATCCGTACATAAGTGTGCGTATAT [XGTACX_site4376] | 9.32
52 | ATGGCCATAATATAGACACACATATATAAATATATA [CACACA_site2230] | 9.28
53 | GGACAACAAACAAACACACACAAAAAAAAAATAAAA [CACACA_site3791] | 9.84
54 | AACTATAAAAATTTTACACACTGTTTTTAAATAATG [CACACA_site5928] | 9.4
55 | TTATTTAGTATATTATGTACATACAATGCCTGGGAA [XGTACX_site4578] | 9.21
56 | TACAGATACGGACACACACACACACCCAGACAAAAA [CACACA_site4432] | 10
57 | ATAAAGCACACCGACACACACATATATATATATATA [CACACA_site1047] | 9.8
58 | TATATACATACATATACACACATATATATATATATA [CACACA_site401] | 9.44
59 | AGCACAGACGGACACACACACACACCCACAGACACA [CACACA_site4358] | 10.2
60 | AAAAAAAAAAAAAACACACACACAAATACAAATGGT [CACACA_site1721] | 10.2
61 | AAAAAATATATATTAACACACACACTAATAAAAAAA [CACACA_site8366] | 10
62 | ATTATATATAAGAAGAGTACTGAATATGTGCAATAT [XGTACX_site4471] | 9.55
63 | CACACGCACGAACACACACACATATAAATATAAATA [CACACA_site6299] | 9.92
64 | CTTGTCATTGGGCACACACACATGTATAGGTTATTA [CACACA_site3058] | 9.7
65 | TAAGGATAAATAAAATGAAATGAAATAAATAAATGA [XGTACX_negctrl_site539] | 9.24
66 | AATATATACATACATACATGCATACATATATATAAC [TGCATGCA_site371] | 9.37
67 | CACGCATACAGACACACACACACACCGATATATATA [CACACA_site8113] | 10.3
